Of roughly 7,900 targets only a part is listed; those with a hit were picked by preference. About 0.6% of all pairs of compound and target were hits. A number with no mark means an inactive call.
Tests used:
Experiment in all cases: log2 fold change, soluble protein after heating vs DMSO (PISA); higher = thermal stabilisation; K562 cells, 10 uM, 30 min; active = over 0.2 and 3.5 SD of the protein, either way, in both replicates (recomputed)
[1] = compound: C1=CC=C(C=C1)[C@H](COC2=CC3=C(C=C2)NC(=O)N3)NC(=O)C4=CC=CN(C4=O)CC5=CC(=C(C=C5)F)F
How it was run: (§1)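 Values are thermal stability changes relative to control samples and are taken from duplicates. They are stated as log2 fold changes. Before quantification by TMTpro 16plex LC-MS/MS with equalised channel sums, K562 cells at 2×10^6 cells/mL were treated with 10 μM compound for 30 min, heated in aliquots for 3 min across 48°C-58°C, pooled, extracted in PBS with 0.5% NP-40 at 4°C, and centrifuged at 21,000xg for 90 min to give the soluble supernatant.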

[2] = compound: CC1=C(SC2=C1C(=N[C@H](C3=NN=C(N32)C)CC(=O)N)C4=CC=C(C=C4)Cl)C
How it was run: as §1

[3] = compound: CC1=C2C(=CC=C1)N=C(N(C2=O)C3=CC=CC=C3C)CN4C=NC5=C(N=CN=C54)N
How it was run: as §1

[4] = compound: Cc1sc2c(c1C)C(c1ccc(Cl)cc1)=N[C@@H](CC(=O)OC(C)(C)C)c1nnc(C)n1-2
How it was run: as §1

[5] = compound: c1ccc([C@@H]2C[C@H]2NC2CCNCC2)cc1
How it was run: as §1

Chain of UniProt Q9Y5V3 (Q9Y5V3 whole entry, looked up): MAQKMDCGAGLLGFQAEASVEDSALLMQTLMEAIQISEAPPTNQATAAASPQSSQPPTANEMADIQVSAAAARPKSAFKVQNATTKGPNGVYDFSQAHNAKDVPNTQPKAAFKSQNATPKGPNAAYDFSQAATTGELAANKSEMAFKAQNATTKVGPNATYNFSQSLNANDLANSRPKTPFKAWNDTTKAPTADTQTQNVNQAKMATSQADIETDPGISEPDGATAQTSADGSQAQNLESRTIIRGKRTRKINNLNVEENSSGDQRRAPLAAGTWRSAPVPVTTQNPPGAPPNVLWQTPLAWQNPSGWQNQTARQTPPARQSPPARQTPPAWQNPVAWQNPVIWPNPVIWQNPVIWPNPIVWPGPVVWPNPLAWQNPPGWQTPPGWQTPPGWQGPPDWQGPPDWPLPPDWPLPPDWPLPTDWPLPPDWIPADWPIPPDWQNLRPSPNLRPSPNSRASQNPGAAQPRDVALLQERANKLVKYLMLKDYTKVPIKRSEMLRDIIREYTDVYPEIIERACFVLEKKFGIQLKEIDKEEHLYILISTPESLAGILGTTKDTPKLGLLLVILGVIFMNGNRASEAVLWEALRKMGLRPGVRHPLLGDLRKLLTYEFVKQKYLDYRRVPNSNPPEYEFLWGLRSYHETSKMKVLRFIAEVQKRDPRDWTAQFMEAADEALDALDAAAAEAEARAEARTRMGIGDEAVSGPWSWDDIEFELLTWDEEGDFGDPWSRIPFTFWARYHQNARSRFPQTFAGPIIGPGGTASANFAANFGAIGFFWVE
Chain of UniProt Q14693 (Q14693 whole entry, looked up): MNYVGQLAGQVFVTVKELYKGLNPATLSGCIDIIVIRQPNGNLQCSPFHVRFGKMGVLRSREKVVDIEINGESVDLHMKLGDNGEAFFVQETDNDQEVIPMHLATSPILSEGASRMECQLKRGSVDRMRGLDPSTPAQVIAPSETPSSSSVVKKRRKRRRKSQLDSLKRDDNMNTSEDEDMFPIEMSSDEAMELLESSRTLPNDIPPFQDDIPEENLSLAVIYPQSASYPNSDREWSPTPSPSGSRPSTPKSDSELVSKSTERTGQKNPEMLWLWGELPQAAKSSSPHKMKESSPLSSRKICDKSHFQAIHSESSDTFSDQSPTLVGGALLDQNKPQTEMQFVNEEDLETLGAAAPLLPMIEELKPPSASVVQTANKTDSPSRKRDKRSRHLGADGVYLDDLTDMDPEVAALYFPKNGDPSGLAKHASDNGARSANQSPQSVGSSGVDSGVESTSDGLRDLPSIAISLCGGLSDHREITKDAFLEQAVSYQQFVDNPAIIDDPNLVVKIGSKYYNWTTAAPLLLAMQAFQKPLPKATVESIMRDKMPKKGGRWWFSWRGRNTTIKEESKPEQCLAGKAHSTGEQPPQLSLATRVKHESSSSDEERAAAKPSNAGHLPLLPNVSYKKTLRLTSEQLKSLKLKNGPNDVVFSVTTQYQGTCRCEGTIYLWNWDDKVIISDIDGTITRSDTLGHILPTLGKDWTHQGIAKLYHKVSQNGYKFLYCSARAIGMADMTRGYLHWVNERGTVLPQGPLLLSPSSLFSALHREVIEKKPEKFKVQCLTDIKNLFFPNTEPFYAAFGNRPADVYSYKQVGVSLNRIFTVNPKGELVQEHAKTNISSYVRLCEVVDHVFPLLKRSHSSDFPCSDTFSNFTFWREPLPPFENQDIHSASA
Chain of UniProt P01116 (P01116 whole entry, looked up): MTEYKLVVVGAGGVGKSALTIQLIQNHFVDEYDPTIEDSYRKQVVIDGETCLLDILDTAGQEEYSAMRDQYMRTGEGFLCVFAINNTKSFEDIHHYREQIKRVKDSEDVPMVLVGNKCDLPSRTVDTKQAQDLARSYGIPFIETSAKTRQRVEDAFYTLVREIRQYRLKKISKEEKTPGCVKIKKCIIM
Chain of UniProt Q92585 (Q92585 whole entry, looked up): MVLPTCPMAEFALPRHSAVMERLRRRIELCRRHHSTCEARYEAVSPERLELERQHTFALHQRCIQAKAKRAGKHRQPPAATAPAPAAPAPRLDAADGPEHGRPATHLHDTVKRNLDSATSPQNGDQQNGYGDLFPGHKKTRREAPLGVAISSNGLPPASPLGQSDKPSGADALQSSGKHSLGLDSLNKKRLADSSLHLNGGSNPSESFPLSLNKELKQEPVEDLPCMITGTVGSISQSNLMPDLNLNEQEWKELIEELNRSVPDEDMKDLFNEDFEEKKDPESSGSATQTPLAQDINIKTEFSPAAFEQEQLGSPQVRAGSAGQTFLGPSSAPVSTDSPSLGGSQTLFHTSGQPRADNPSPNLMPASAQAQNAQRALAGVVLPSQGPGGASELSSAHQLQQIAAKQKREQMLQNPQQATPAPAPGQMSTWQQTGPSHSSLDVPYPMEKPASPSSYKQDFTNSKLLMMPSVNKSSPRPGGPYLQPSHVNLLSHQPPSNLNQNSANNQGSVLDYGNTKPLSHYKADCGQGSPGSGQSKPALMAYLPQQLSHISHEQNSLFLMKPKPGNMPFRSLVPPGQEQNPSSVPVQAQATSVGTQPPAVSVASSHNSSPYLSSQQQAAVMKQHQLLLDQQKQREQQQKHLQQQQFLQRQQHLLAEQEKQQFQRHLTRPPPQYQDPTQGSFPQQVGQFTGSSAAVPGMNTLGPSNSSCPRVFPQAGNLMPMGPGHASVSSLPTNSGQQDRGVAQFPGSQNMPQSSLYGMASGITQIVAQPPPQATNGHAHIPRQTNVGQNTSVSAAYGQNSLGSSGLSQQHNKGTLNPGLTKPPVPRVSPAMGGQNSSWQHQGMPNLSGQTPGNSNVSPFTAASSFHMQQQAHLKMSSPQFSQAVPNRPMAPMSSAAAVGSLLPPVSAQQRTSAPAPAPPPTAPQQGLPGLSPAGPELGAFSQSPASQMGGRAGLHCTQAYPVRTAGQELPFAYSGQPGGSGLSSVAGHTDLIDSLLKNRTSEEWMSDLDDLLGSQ
Chain of UniProt Q9UPY8 (Q9UPY8 whole entry, looked up): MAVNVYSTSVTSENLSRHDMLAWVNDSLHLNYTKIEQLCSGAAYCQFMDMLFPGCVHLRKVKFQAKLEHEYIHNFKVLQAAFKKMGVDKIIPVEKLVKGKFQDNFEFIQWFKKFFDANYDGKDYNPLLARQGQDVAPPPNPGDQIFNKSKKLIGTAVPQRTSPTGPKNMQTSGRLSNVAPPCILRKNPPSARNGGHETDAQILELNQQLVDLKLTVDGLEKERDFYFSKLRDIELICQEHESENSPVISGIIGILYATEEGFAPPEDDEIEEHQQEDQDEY
Chain of UniProt P08514 (P08514 whole entry, looked up): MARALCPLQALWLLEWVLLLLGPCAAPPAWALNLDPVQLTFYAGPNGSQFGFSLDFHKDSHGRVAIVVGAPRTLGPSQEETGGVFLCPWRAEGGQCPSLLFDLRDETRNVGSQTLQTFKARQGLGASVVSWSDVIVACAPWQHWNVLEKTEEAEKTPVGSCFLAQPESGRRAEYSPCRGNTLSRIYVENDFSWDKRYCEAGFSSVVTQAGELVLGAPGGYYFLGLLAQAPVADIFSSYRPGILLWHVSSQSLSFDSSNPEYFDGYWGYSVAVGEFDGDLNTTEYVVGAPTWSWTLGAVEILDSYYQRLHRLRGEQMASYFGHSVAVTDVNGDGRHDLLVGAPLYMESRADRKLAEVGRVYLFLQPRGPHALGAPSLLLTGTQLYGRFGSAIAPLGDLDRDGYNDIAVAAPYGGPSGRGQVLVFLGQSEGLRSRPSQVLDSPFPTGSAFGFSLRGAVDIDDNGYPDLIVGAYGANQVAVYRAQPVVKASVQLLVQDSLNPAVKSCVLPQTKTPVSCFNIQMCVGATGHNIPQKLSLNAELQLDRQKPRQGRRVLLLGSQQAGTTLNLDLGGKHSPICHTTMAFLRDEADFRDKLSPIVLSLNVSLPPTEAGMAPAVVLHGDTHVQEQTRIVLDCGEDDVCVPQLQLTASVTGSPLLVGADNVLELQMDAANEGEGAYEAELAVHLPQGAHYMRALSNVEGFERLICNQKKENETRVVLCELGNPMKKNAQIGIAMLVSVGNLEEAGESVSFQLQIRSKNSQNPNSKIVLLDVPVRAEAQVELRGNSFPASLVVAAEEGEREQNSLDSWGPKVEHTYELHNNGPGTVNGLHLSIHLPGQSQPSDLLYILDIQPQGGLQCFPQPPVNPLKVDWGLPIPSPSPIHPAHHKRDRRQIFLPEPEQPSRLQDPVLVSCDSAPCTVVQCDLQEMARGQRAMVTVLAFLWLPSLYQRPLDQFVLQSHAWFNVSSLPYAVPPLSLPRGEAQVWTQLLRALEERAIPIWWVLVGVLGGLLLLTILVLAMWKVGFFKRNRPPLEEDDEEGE
Chain of UniProt Q86X29 (Q86X29 whole entry, looked up): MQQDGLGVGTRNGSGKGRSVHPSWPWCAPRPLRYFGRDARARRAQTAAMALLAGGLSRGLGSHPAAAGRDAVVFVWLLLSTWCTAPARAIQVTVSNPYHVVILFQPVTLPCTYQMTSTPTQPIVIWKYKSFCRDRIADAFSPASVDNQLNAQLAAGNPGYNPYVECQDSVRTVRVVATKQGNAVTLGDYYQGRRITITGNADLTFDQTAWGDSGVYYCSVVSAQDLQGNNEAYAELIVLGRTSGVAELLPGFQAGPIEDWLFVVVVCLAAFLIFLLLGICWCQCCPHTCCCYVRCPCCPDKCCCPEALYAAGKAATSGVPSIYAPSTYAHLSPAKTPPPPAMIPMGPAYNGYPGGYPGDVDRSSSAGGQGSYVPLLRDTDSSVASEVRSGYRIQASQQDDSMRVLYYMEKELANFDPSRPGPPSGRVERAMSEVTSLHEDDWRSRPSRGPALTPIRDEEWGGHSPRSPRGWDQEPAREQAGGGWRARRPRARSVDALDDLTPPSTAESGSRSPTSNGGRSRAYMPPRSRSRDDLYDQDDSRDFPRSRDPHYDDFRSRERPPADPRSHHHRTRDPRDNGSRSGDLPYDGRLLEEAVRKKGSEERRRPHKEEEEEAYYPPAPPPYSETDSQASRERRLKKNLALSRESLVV
Chain of UniProt Q13257 (Q13257 whole entry, looked up): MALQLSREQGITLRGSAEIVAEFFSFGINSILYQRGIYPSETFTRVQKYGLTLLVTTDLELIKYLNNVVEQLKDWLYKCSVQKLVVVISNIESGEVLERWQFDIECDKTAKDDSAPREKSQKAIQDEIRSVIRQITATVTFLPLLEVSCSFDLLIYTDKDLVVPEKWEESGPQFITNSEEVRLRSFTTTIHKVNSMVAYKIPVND

Target	log2 fold change [1]	log2 fold change [2]	log2 fold change [3]	log2 fold change [4]	log2 fold change [5]
MAD2L1 (UniProt Q13257)	-0.045	0.077	0.067	-0.021	-0.019
MED25 isoform 3 (UniProt Q71SY5)	-0.12	0.06	-0.14	-0.128	-0.257
LPIN1 isoform 7 (UniProt Q14693)	-0.071	0.086	0.071	0.02	0.023
MASTL (UniProt Q96GX5)	0.047	0.081	0.009		-0.02
LYN (UniProt P07948)	0.035	0.038	0.013	0.028	-0.043
IKZF1 isoform 2 (UniProt Q13422)	0.335	0.217	0.052	-0.026	0.061
MFSD8 (UniProt Q8NHS3)	-0.134	-0.033	0.074	-0.289	0.119
L2HGDH (UniProt Q9H9P8)	-0.031	0.07	0.078	0.018	-0.029
KIAA1324L (UniProt A8MWY0)	0.041	0.044	0	-0.001	0.035
MBLAC1 (UniProt A4D2B0)	-0.019	0.067	-0.064		-0.029
MAP3K7 (UniProt O43318)	-0.085	0.005	0.11	0.061	0.023
KMT2C isoform 3 (UniProt Q8NEZ4)	0.032	0.04	0.017	-0.076	-0.001
KRAS isoform 2 (UniProt P01116)	-0.002	-0.065	0.096	0.005	0.053
MED8 isoform 2 (UniProt Q96G25)	0.011	-0.053	-0.381 (active)		0.039
LMNA (UniProt P02545)	0.043	-0.016	-0.044	-0.017	0.052
LTO1 (UniProt Q8WV07)	0.054	-0.02	0.142	-0.062	0.03
LUZP1 (UniProt Q86V48)	-0.053	-0.141	-0.171	-0.217	-0.201
KIF21A isoform 4 (UniProt Q7Z4S6)	-0.003	-0.024	0.061	-0.077	0.014
IPO13 (UniProt O94829)	-0.005	0.008	0.098	0.037	0.034
KIF1B isoform 3 (UniProt O60333)			-0.246		

Target	log2 fold change [1]	log2 fold change [2]	log2 fold change [3]	log2 fold change [4]	log2 fold change [5]
MAN2B2 (UniProt Q9Y2E5)	0.097		0.096	0.074	
MFSD12 isoform 3 (UniProt Q6NUT3)		0.026		-0.129	0.135
ITPRID2 (UniProt P28290)			0.106		
MELK (UniProt Q14680)	0.044	-0.057		0.197	-0.057
KIZ (UniProt Q2M2Z5)		-0.082			0.453
IL10RB (UniProt Q08334)	-0.081		-0.149	0.029	
MAP2K5 (UniProt Q13163)		0.053			-0.034
MAP4K2 (UniProt Q12851)	-0.08	0.063		-0.057	0
LYN isoform 2 (UniProt P07948)		0.018	-0.097		0.033
IGFBP6 (UniProt P24592)		0.018	0.011		0.01
IGFBP3 isoform 2 (UniProt P17936)		-0.081	0.034	-0.083	0.057
MAP4K4 isoform 6 (UniProt O95819)		0.177	0.049	-0.037	0.076
LSR (UniProt M0QZL9)			0.054		
KCNK5 (UniProt O95279)	-0.028	0.114			-0.054
IP6K1 (UniProt Q92551)	0.053	0.059		0.194	-0.135
LMNA isoform 2 (UniProt P02545)				-0.033	
MAP3K20 isoform 2 (UniProt Q9NYL2)				-0.033	
MAPK11 (UniProt Q15759)				-0.014	
LRBA, A0A494BZW2	0.002	0.048		0.113	0.014
ITGA2B (UniProt P08514)		0.022	0.112	0.029	-0.043

Target	log2 fold change [1]	log2 fold change [2]	log2 fold change [3]	log2 fold change [4]	log2 fold change [5]
MED12 isoform 2 (UniProt Q93074)	-0.002			-0.434	
MCM10 (UniProt Q7L590)	-0.04		0.204	0.032	
LSR isoform 3 (UniProt Q86X29)		-0.073		-0.067	-0.101
MED17 (UniProt Q9NVC6)		-0.031	0.038	0.032	-0.011
MAML1 (UniProt Q92585)		0.018	0.15		0.077
MCOLN3 (UniProt Q8TDD5)	-0.075			0.039	
KIF13A isoform 4 (UniProt Q9H1H9)		0.031			-0.367
MAGED1 isoform 2 (UniProt Q9Y5V3)		0.031	0.148		-0.01
MFAP3 (UniProt P55082)	0.007		0.25	-0.155	
LUM (UniProt P51884)		-0.05	0.087	0.144	0.143
LRRCC1 (UniProt Q9C099)				0.046	
MAPRE3 isoform 2 (UniProt Q9UPY8)		0.033		0.279	0.017
LRRFIP1 isoform 4 (UniProt Q32MZ4)		-0.204			0.009
IKZF1 (UniProt R9R4D9)		0.08		0.039	-0.159
INTS5 (UniProt Q6P9B9)	-0.091		0.052	0.065	
ING5 (UniProt Q8WYH8)		0.051		0.036	-0.037
LEPROT (UniProt O15243)		-0.022		-0.235	0.112
MGRN1 isoform 2 (UniProt O60291)	-0.088	-0.004		0.036	0.086
